Hit rate of the full screen: of about 310,000 compounds, about 2,200 (0.71%) showed an effect of 50% or more. The effect is printed as a negative number. The list comes from a sample in which strong results are over-represented; it also holds similar structures and randomly drawn compounds.
Molecular target: human ether-à-go-go-related gene (hERG) potassium channel (human, UniProt Q12809)
Assay: primary screen, population patch clamp on CHO cells stably expressing hERG; higher = less effect of the substance
Description: Briefly, Chinese hamster ovary (CHO) cells stably expressing the hERG channel were dislodged from tissue culture flasks and dispensed into PPC plates. […] During the recording, background leak currents were estimated by a 100 ms step to -80 mV from an initial holding potential of -70 mV and subtracted from the subsequent current measurement. The campaign was conducted in two phases using slight differences in recording protocol. In the first phase, the initial voltage pulse used a 100 ms step to -30 mV from a holding potential of -70 mV, a 2 s conditioning step to +25 mV, and a 2 s test step to -30 mV. During the second phase of the screen, the potential during the conditioning step was raised to +45 mV. In both phases of the campaign, a secondary voltage pulse was applied using the same parameters as the second phase initial pulse. The initial and secondary pulses were applied in the absence of compound, and upon application of 1 μM and 10 μM test concentrations. Small molecule effects on hERG current density were quantified by […].

Sequence of human ether-à-go-go-related gene (hERG) potassium channel (Q12809 whole entry, looked up): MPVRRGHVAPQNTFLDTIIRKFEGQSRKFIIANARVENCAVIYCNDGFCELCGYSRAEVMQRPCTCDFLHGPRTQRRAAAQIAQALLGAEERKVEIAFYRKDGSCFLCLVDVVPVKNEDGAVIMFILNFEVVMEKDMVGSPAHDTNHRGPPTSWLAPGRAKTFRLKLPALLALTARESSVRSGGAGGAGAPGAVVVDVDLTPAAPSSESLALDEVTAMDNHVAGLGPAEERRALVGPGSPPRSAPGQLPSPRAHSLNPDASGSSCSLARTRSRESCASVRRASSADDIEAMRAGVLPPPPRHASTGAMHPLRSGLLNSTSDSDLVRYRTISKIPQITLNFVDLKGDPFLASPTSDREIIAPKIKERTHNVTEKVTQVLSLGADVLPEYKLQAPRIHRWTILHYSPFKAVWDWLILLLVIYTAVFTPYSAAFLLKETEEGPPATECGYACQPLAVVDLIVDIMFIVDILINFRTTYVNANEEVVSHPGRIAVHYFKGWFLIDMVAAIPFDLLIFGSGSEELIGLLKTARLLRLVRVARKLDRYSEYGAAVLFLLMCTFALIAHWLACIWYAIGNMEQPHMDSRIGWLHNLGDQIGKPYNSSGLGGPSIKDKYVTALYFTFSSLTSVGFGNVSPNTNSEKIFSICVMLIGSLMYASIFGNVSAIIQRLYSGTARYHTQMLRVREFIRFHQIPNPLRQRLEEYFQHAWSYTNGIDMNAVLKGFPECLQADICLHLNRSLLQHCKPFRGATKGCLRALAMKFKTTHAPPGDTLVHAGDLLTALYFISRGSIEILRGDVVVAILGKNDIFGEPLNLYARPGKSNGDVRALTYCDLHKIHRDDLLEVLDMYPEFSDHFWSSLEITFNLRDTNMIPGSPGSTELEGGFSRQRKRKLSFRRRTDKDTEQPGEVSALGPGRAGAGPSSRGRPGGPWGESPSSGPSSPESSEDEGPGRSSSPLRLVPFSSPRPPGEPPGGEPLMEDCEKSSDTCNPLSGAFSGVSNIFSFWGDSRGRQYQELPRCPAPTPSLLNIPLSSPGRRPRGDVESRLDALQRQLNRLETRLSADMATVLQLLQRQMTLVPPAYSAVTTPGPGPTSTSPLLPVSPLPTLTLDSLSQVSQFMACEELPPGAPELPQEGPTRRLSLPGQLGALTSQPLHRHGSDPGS

Question: `Cn1c(C(=O)NCCCN2CCCCC2)cc2sccc21` was tested. Which “hERG current change (%, negative = inhibition) at 1uM” value did it give?
Answer: -13.7%

Question: `CCC(C)n1c(=N)c(C#N)cc2c(=O)n3cc(C)ccc3nc21` (centres unmarked) was tested. Which “hERG current change (%, negative = inhibition) at 1uM” value did it give?
Answer: -22%

Question: For `Cc1ccccc1CSc1nnc(-c2ccccn2)n1C`, which “hERG current change (%, negative = inhibition) at 1uM” value is on record?
Answer: 10.8%

Question: How did the “hERG current change (%, negative = inhibition) at 1uM” value turn out when `CCC(C(=O)N1CCN(Cc2ccc3c(c2)OCO3)CC1)n1c(=O)[nH]c2ccccc2c1=O` (centres unmarked) was run?
Answer: -8.55%

Question: With `N=c1c2c(ncn1CCCO)Oc1cc(O)ccc1C2c1ccccc1` (centres unmarked) as the molecule, how does the “hERG current change (%, negative = inhibition) at 1uM” value read?
Answer: 0.259%

Question: Which “hERG current change (%, negative = inhibition) at 1uM” value does the source give for `COc1ccc(CN(CCN(C)C)c2ccccn2)cc1.O=C(O)/C=C\C(=O)O` here?
Answer: -0.0995%

Question: Which “hERG current change (%, negative = inhibition) at 1uM” value does the source give for `Cc1cccc(NS(=O)(=O)c2cccs2)n1` here?
Answer: 17.6%

Question: `COc1cc(C(=O)NC2Cc3ccccc3C2)ccc1OC1CCN(C(C)=O)CC1` was tested. Which “hERG current change (%, negative = inhibition) at 1uM” value did it give?
Answer: 9.82%

Question: With `O=C(CNC(=S)N(CCCN1CCOCC1)Cc1cccs1)NCc1ccccc1Cl` as the molecule, how does the “hERG current change (%, negative = inhibition) at 1uM” value read?
Answer: -35.5%

Question: With `CC1(C)Cc2cccc(OCC(=O)N3CCN(c4ccc([N+](=O)[O-])cc4)CC3)c2O1` as the molecule, how does the “hERG current change (%, negative = inhibition) at 1uM” value read?
Answer: -51.8%

Question: `COc1ccc(C(=O)NCCCSC)cc1OC1CCN(C(C)C)CC1` was tested. Which “hERG current change (%, negative = inhibition) at 1uM” value did it give?
Answer: 13.4%

Question: How did the “hERG current change (%, negative = inhibition) at 1uM” value turn out when `Br.O=[N+]([O-])c1ccc(CSC2=NCCN2)cc1` was run?
Answer: 8.87%

Question: For `O=S(=O)(c1ccc(=S)[nH]c1)N1CCCCC1`, which “hERG current change (%, negative = inhibition) at 1uM” value is on record?
Answer: 16.8%

Question: Which “hERG current change (%, negative = inhibition) at 1uM” value does the source give for `Cc1ccccc1S(=O)(=O)N1[C@@H](c2ccc(F)cc2)C(C(=O)O)=CC[C@H]1c1ccc(Cl)cc1` here?
Answer: 8.27%

Question: With `COc1cccc(CC2(CO)CCCN(Cc3c(C)cc(C)cc3-n3cccn3)C2)c1` (centres unmarked) as the molecule, how does the “hERG current change (%, negative = inhibition) at 1uM” value read?
Answer: -93.1%

Question: How did the “hERG current change (%, negative = inhibition) at 1uM” value turn out when `Cc1ccc(NC(=O)CSc2nnc(-c3cccnc3)n2-c2ccc(C)cc2)cc1` was run?
Answer: 2.22%

Question: For `COc1ccc(CN2CCC(n3nccc3NC(=O)c3cccc(F)c3)CC2)cc1O`, which “hERG current change (%, negative = inhibition) at 1uM” value is on record?
Answer: -81.5%

Question: With `OCCC1CN(CCCc2ccccc2)CCN1CCc1ccccc1` (centres unmarked) as the molecule, how does the “hERG current change (%, negative = inhibition) at 1uM” value read?
Answer: -32.3%

Question: Which “hERG current change (%, negative = inhibition) at 1uM” value does the source give for `N/C(=N\OC(=O)CCC1CCCC1)c1cccc([N+](=O)[O-])c1` here?
Answer: -53.8%

Question: `CCCc1c(C(=O)N/N=C/c2cccnc2)nnn1-c1nonc1N` was tested. Which “hERG current change (%, negative = inhibition) at 1uM” value did it give?
Answer: 16.6%

Question: `CN(C)C(=O)CSc1nc2ccccc2n1Cc1ccccc1` was tested. Which “hERG current change (%, negative = inhibition) at 1uM” value did it give?
Answer: 4.73%

Question: `C=CCNC(=O)c1cc2c(=O)n3cc(C)ccc3nc2nc1NCC1CCCO1` (centres unmarked) was tested. Which “hERG current change (%, negative = inhibition) at 1uM” value did it give?
Answer: -82%

Question: For `O=C(O)C1=C(OCc2ccc(F)c(F)c2)C(=O)NCC1`, which “hERG current change (%, negative = inhibition) at 1uM” value is on record?
Answer: 13.4%

Question: With `CCOc1ccc2nc(N3CCC(C(=O)N4CCN(C(=O)c5ccco5)CC4)CC3)sc2c1` as the molecule, how does the “hERG current change (%, negative = inhibition) at 1uM” value read?
Answer: -89.3%

Question: Which “hERG current change (%, negative = inhibition) at 1uM” value does the source give for `Cc1cc(C)c(CN2CCC(CO)(CCOc3ccccc3)CC2)cc1C` here?
Answer: -0.659%

Question: For `CC(C)N1CCc2c(sc(NC(=O)CCS(=O)(=O)c3ccccc3)c2C(N)=O)C1.Cl`, which “hERG current change (%, negative = inhibition) at 1uM” value is on record?
Answer: -2.04%

Question: How did the “hERG current change (%, negative = inhibition) at 1uM” value turn out when `CCOC(=O)c1sc(=S)n(-c2ccccc2)c1N(C(C)=O)C(C)=O` was run?
Answer: 15.5%

Question: How did the “hERG current change (%, negative = inhibition) at 1uM” value turn out when `COc1ccccc1NS(=O)(=O)c1cc(NC(=O)C(C)(C)C)ccc1N1CCOCC1` was run?
Answer: -4.51%

Question: Which “hERG current change (%, negative = inhibition) at 1uM” value does the source give for `O=C(Nc1ccnn1C1CCN(Cc2ccc(O)c(Cl)c2)CC1)C1CCCC1` here?
Answer: -6.39%

Question: How did the “hERG current change (%, negative = inhibition) at 1uM” value turn out when `CN(C)/C=C/C(=O)c1ccccc1F` was run?
Answer: 4.57%

Question: How did the “hERG current change (%, negative = inhibition) at 1uM” value turn out when `Cc1cc(N2CCN(c3ccccn3)CC2)n2cc(-c3ccccc3)nc2n1` was run?
Answer: -65.4%

Question: For `Cc1ccc(OCCCCN2CCC(C)CC2)cc1.O=C(O)C(=O)O`, which “hERG current change (%, negative = inhibition) at 1uM” value is on record?
Answer: -0.565%

Question: For `COc1ccc(N2CCN(c3nc(=S)n(-c4ccccc4)c(C)c3C(C)=O)CC2)cc1`, which “hERG current change (%, negative = inhibition) at 1uM” value is on record?
Answer: 10.2%

Question: With `CCCCc1n(CC(=O)c2ccc(Cl)cc2)c2ccccc2[n+]1C.[Br-]` as the molecule, how does the “hERG current change (%, negative = inhibition) at 1uM” value read?
Answer: 10.7%

Question: How did the “hERG current change (%, negative = inhibition) at 1uM” value turn out when `CC(=O)c1cc2c(cc1NC(=O)CSc1nc3ccccc3[nH]1)OCO2` was run?
Answer: -2.99%

Question: How did the “hERG current change (%, negative = inhibition) at 1uM” value turn out when `CCOC(=O)N1CCN(C(=O)/C(=C/c2cccs2)NC(=O)c2ccc(OC)c(OC)c2)CC1` was run?
Answer: -64.7%

Question: Which “hERG current change (%, negative = inhibition) at 1uM” value does the source give for `O=C(COc1ccc(Br)cc1)N1CCN(C2CCCC2)CC1` here?
Answer: -42.1%

Question: With `Cc1ccc(CNS(=O)(=O)c2ccc3c(c2)N(C)CCO3)cc1` as the molecule, how does the “hERG current change (%, negative = inhibition) at 1uM” value read?
Answer: 17.8%

Question: Which “hERG current change (%, negative = inhibition) at 1uM” value does the source give for `O=c1[nH]c(Cn2nnc(-c3ccccc3)n2)nc2scc(-c3ccccc3)c12` here?
Answer: 13.1%

Question: For `OCCC1CN(Cc2nc(-c3ccccc3)cs2)CCN1CCc1ccccc1` (centres unmarked), which “hERG current change (%, negative = inhibition) at 1uM” value is on record?
Answer: -42.8%

Question: Which “hERG current change (%, negative = inhibition) at 1uM” value does the source give for `COc1ccc(NC(=O)C(c2ccccc2)N(C)C(=O)c2ccc(=O)[nH]c2)cc1` (centres unmarked) here?
Answer: 16.6%

Reference: publication PMC4336329 (PLoS ONE, 2015)
